# Screening data deposited in PubChem BioAssay by The Scripps Research Institute Molecular Screening Center.
# Most compounds without a hit are left out; they make up all but 3.4% or so of the library.
# FBW7 act: activators of human E3 ligase FBW7; Q969H0; AlphaScreen FBW7–phospho-cyclin E peptide binding, activator screen; normalized activity (activation), % at 26.1 µM; actives 0.13% (n = 650,000); AID 1259310; in the data active = normalized activity above about 1.9%;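 also: purified mutant Fbw7 with reduced substrate affinity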
# Target sequence (Q969H0 whole entry, looked up): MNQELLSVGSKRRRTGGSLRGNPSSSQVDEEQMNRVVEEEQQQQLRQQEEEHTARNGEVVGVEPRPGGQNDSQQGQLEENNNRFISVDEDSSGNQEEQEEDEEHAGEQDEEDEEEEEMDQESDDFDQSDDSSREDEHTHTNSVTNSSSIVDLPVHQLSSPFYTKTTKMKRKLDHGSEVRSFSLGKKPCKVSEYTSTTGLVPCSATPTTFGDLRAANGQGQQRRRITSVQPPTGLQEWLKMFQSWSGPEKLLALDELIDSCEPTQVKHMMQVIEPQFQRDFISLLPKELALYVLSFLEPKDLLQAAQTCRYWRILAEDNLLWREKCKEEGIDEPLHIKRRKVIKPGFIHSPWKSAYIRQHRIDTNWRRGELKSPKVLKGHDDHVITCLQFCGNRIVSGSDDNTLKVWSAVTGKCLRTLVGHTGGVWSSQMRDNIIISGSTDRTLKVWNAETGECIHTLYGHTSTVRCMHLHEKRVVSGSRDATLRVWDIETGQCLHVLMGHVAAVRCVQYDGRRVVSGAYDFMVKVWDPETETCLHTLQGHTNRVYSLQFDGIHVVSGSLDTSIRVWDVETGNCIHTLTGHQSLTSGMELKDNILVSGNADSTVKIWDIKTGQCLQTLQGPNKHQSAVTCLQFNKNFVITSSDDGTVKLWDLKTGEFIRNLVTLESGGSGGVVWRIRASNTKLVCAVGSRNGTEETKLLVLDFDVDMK
# GPR151 activ: human GPR151 activation | activation, % at 11.2 µM | actives 1% (n = 650,000) | Q8TDV0 | PathHunter beta-arrestin GPR151 cells, luminescence | AID 1508602; in the data active = activation above about 4.9%;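 also: 0% = median of compound wells and 100% = cells with positive control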
# MITF primary: human MITF inhibition, primary screen. AID 1259374. actives 0.91% (n = 650,000). inhibition, % at 2.6 µM. AlphaScreen MITF homodimerization, bead proximity signal; in the data active = inhibition above about 50%;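 also: 0% = vehicle wells with protein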
# TEAD-YAP inh: TEAD-YAP interaction inhibition. actives 1.4% (n = 640,000). HEK-TIYL cells, TEAD-Gal4/YAP UAS-luciferase luminescence. AID 1259422. inhibition, % at 9.12 µM; in the data active = inhibition above about 32%;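 also: 0% = median of test compound wells and 100% = reference inhibitor wells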
# MITF inh conf: human MITF inhibition, confirmation; shares compounds with MITF primary; AlphaScreen MITF homodimerization, biotin/His-MITF beads; inhibition, % at 2.6 µM; actives 16% (n = 4,700); AID 1259372;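 active = inhibition above a cutoff derived from the DMSO control wells, cut at about 28% in these data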;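 also: 0% = MITF dimer wells with DMSO only; inhibitors lower the bead chemiluminescence by keeping MITF from dimerizing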
# AS interf DR: optically interferes with AlphaScreen signal in dose response; IC50, µM; shares compounds with MITF primary; actives 6% (n = 480); AlphaScreen optical interference counterscreen, cell-free; call rule not given here
# AS interf ctr: AlphaScreen optical interference, counter-screen | inhibition, % at 2.6 µM | AID 1259376 | shares compounds with MITF primary | LysRS AlphaScreen counterscreen, signal interference, triplicate | actives 7.6% (n = 4,700);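 active = inhibition above a cutoff derived from the DMSO control wells, cut at about 30% in these data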
# Starred values were filed as active, the others as inactive; · = not tested or not shown.
SMILES,FBW7 act,GPR151 activ,MITF primary,TEAD-YAP inh,MITF inh conf,AS interf ctr,others
CCOC(=O)c1ccc(-n2c(=S)sc3c2nc(SCC(=O)Nc2ccc(N(C)C)cc2)n2c4ccccc4nc32)cc1,0,1,24,0,·,·,
O=C(NNC(=S)NC1CCCCC1)C(=O)NNC(=S)NC1CCCCC1,0,-1,62*,-2,8,-11,
COc1ccc(NC(=O)CN2C(=O)c3ccccc3C2=O)c2ccccc12,0,0,5,-1,·,·,
CC(C)Cc1cc(C(=O)Nc2cccc(Cl)c2)no1,0,0,-24,-48,·,·,
O=C(c1ccncc1)N1CCN(Cc2cccc3ccccc23)CC1,0,0,67*,-5,-3,4,
CCN1CCN(CCOc2ccc(Cl)cc2Br)CC1,0,-2,57*,5,9,14,
COC(=O)c1ccc2c(c1)N=C(C)c1cc(C)ccc1S2,0,-1,6,-8,·,·,
Cc1sc2ncnc(N(C)CCc3ccccn3)c2c1C,0,0,73*,2,4,2,
Cc1ccc(S(=O)(=O)N(CCCC(=O)O)Cc2ccc(Cl)cc2)cc1,0,0,-5,5,·,·,
COc1ccc(CN2CCN(C(=O)c3ccco3)CC2)cc1Br,0,-1,53*,-3,3,13,
COc1cc(CN2CCc3nncn3CC2)cc2c1OCO2,0,2,0,6,·,·,
COc1ccc(CCN(Cc2cccnc2)C(=S)Nc2ccc(Oc3ccccc3)cc2)cc1OC,0,0,5,-1,·,·,
Nc1c(C(=O)NCCC2=CCCCC2)sc(=S)n1-c1ccccc1,0,-1,12,-38,·,·,
c1cncc(CN2CCN(Cc3cccnc3)CC2)c1,0,0,60*,9,3,-1,
Cc1ccc(NC(=O)Nc2nnc(C3CCCC3)s2)cc1C,0,2,-12,5,·,·,
Clc1cc(Br)ccc1OCCCCN1CCNCC1,0,0,56*,14,-13,3,
COc1cc(OC)cc(C(=O)N(C)CCc2ccccn2)c1,0,0,71*,-2,7,4,
COc1ccc(OC)c(CN2CCC(N3CCCC(C)C3)CC2)c1 (stereo not drawn),0,2,51*,1,-6,4,
COc1ccc(C2Nc3ccc(C(=O)c4ccccc4)cc3NC3=C2C(=O)CC(C)(C)C3)cc1 (stereo not drawn),0,-1,8,15,·,·,
Clc1cc(CNC2CCN(Cc3ccccc3)CC2)cc2c1OCCO2,0,0,58*,3,10,10,
COc1ccc2c(c1)-c1cc(Cl)ccc1S(=O)(=O)N2S(=O)(=O)c1ccccc1,0,0,10,16,·,·,
COc1ccc(/C(C)=N\NC(=O)c2cc([N+](=O)[O-])cc([N+](=O)[O-])c2)c(OC)c1,0,0,7,8,·,·,
CC(C)n1cnc2c(NCc3ccccc3)nc(Nc3cccc(N(C)C)c3)nc21,1,-2,8,-11,·,·,
Cc1cncc2c(S(=O)(=O)N3CCCNC[C@@H]3C)cccc12,0,-1,8,-6,·,·,
O=S(=O)(NCC(c1ccc(F)cc1)N1CCOCC1)c1ccc2c(c1)OCCO2 (stereo not drawn),0,-1,55*,5,6,4,
SMILES,FBW7 act,GPR151 activ,MITF primary,TEAD-YAP inh,MITF inh conf,AS interf ctr,others
Cc1ccc(S(=O)(=O)C(CNC(=O)c2ccco2)c2cccs2)cc1 (stereo not drawn),1,1,95*,-5,83*,5,AS interf DR=>6.6
CC(C(=O)N1CCCCC1)N(C)CC(=O)Nc1cccc(F)c1 (stereo not drawn),1,1,64*,8,12,7,
COc1ccc2cc3c(N)nn(C(=O)c4cccc(F)c4)c3nc2c1,0,0,8,29,·,·,
COc1ccc(CN2CCN(CCOc3ccccc3)CC2)c(OC)c1OC,0,-1,72*,0,2,10,
COc1ccc(CN2CCCC(O)C2)cc1Br (stereo not drawn),1,1,18,0,·,·,
COc1cc(Nc2nc(Nc3ccc(C(F)(F)F)cc3)nc3c2ncn3Cc2ccc(C(F)(F)F)cc2)cc(OC)c1OC,0,1,-2,6,·,·,
CCCN(C(C)=O)c1nnc(-c2ccc(C(C)(C)C)cc2)s1,0,-2,-4,-65,·,·,
CCC(C)c1ccccc1OCCOCCN(C)C (stereo not drawn),0,1,86*,0,13,14,
CCN1CCN(CCCOc2ccc(Cl)cc2Br)CC1,0,2,68*,-15,14,20,
Nc1nonc1-c1noc(-c2ccccc2Br)n1,0,-1,77*,-4,8,12,
CCOC(=O)C1CCN(Cc2ccc(C(F)(F)F)cc2)CC1,0,1,51*,2,-1,9,
CCCCN(CCCNC(=O)c1c(C)cc(=O)oc1C)c1ccccc1,0,2,15,-23,·,·,
O=C(Cc1ccc(F)cc1)NCCc1ccc(F)cc1,0,0,-7,-11,·,·,
O=C(NS(=O)(=O)c1cccc([N+](=O)[O-])c1)C(Cl)Cl,0,0,-2,-4,·,·,
COc1ccc(CN2CCN(Cc3ccccn3)CC2)cc1Br,0,0,68*,3,6,18,
CN(C)CCNC(=O)c1ccc2c(c1)CC(c1nc3ccc(-c4ccnc(N)n4)cc3[nH]1)CO2 (stereo not drawn),0,-1,38,-2,·,·,
Cc1cnc(N2CCOCC2)nc1NCCOc1ccccc1,0,0,3,-2,·,·,
COc1cccc(C(=O)N2CCN(C3CCN(Cc4ccccc4)CC3)CC2)c1,0,0,54*,-7,-8,-10,
CCOc1cc(-c2cc(OCC)c3c(C)oc(C)c3c(=O)c2)ccc1O,0,0,-7,-7,·,·,
CN(C)CCOCCOc1ccc(Cl)cc1C(C)(C)C,0,0,3,-8,·,·,
COc1cc(C)c(NC(=O)Cn2cc(C(C)=O)c3ccccc32)cc1C,0,-1,9,22,·,·,
CN(CC(=O)Nc1c2c(nc3ccccc13)CCC2)Cc1ccccc1,0,2,71*,-5,11,9,
O=C(c1ccc(F)cc1Cl)N1CCC(Oc2nc3c(F)cccc3s2)CC1,1,0,24,12,·,·,
CN1CCN(C(=S)C(=O)NCc2ccc3c(c2)OCO3)CC1,0,2,-6,5,·,·,
O=C(CN(c1ccc(Cl)c(C(F)(F)F)c1)S(=O)(=O)c1ccccc1)NCc1cccnc1,0,0,51*,5,-4,-6,
C=CCNCCCCOc1ccc(C)cc1[N+](=O)[O-],0,1,75*,-2,-4,0,
